The list is not random: actives were taken first. Their share in the collection is about 3.4%.
Mcl1 Bid PPI – Mcl-1/Bid binding inhibitors, primary screen, biochemical, TR-FRET, 1536-well; inhibition, % at 21.7 µM; 0.97% of 220,000 active; Induced myeloid leukemia cell differentiation protein Mcl-1 (Homo sapiens), Q07820; TR-FRET Mcl-1/Bid-Dy647 peptide binding;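 active means compounds that cut the binding signal by more than half at the single screening dose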;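 further: His-tagged Mcl-1 with europium anti-His antibody binding Bid BH3 peptide; 0% = Mcl-1 plus peptide wells and 100% = peptide-only wells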
eIF4E 4G PPI – eIF4E–eIF4G protein interaction inhibitors, primary screen, biochemical, uHTS, TR-FRET, eIF4GI fragment. inhibition, % at 21.7 µM. Eukaryotic translation initiation factor 4E (Mus musculus) + Eukaryotic translation …. TR-FRET eIF4E-eIF4GI(517-606) binding, 2 h. 0.37% of 220,000 active;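 further: 0% = full FRET control wells and 100% = background wells lacking eIF4GI fragment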
14-3-3 Bad inh – inhibitors of 14-3-3 zeta/Bad binding, primary screen, biochemical, TR-FRET, bovine 14-3-3 zeta | 14-3-3 protein zeta/delta (Bos taurus), P63103 | TR-FRET 14-3-3zeta/Dy647-pBad peptide displacement, 1 h | inhibition, % at 21.7 µM | 0.71% of 220,000 active | AID 781, 2007;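 active means inhibition above about 70%, limit read from the data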;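 further: 0% = full 14-3-3 plus peptide FRET controls and 100% = background without 14-3-3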
Target sequence (P63103 whole entry, looked up): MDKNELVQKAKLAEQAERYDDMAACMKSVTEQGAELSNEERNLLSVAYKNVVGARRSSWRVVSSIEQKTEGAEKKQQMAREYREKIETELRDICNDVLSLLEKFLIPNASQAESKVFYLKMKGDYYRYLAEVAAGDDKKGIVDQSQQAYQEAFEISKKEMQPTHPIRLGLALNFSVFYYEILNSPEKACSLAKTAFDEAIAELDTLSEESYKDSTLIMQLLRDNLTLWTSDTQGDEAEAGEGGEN
p47phox inh – p47phox/p22phox peptide binding inhibitors, primary screen, biochemical, uHTS, NADPH oxidase regulatory subunit; 0.53% of 220,000 active; Neutrophil cytosol factor 1 (Homo sapiens), P14598; fluorescence polarization, 2 h; inhibition, % at 24.7 µM; AID 1274, 2008;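 further: 0% = p47phox with labelled peptide and 100% = labelled peptide alone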
Mcl1 Noxa PPI – Mcl-1/Noxa binding inhibitors, primary screen, biochemical, TR-FRET, 1536-well | Induced myeloid leukemia cell differentiation protein Mcl-1 (Homo sapiens), Q07820 | TR-FRET Mcl-1/Noxa peptide binding, 2 h | inhibition, % at 21.7 µM | 1.5% of 220,000 active | AID 1022, 2008;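 active means compounds that cut the protein-peptide binding signal by more than 50% relative to plate controls in a single-dose test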;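 further: His-tagged Mcl-1 with rhodamine Noxa BH3 peptide and terbium anti-His antibody; 0% = Mcl-1 plus Noxa peptide wells and 100% = peptide-only wells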
Bim-Mcl-1 – inhibitors of Bim peptide binding to Mcl-1, primary screen, biochemical, bead-based flow cytometry, multiplex | Bim peptide-Mcl-1 binding | inhibition, % at 10 µM | 0.1% of 190,000 active | AID 1009, 2008; in the data active means inhibition above about 40%;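 further: 0% = no compound tracer wells and 100% = peptide blocker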
Starred values were filed as active, the others as inactive; x = no result given; ! = a repeat was not active; [ ] = another dose, or the depositor's remark.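 How the source made its calls, unless noted: active means inhibition above about 30% (limit read from the data); inactive means the rest.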

SMILES | Mcl1 Bid PPI | eIF4E 4G PPI | 14-3-3 Bad inh | p47phox inh | Mcl1 Noxa PPI | Bim-Mcl-1
CN1CCN(C2=Nc3ccccc3Oc3ccc(Cl)cc32)CC1 | 4 | 0 | -3 | 38*! | 4 | -2
CCOC(=O)c1[nH]c(C(=O)O)c(OC(=O)CC)c1C | 2 | 2 | -7 | -10 | 15 | x
CCOC(=O)C1(Cc2cccc(OC)c2)CCCN(Cc2cc(C(C)C)n[nH]2)C1 (stereo not given) | -30 | 1 | -6 | -3 | 10 | 3
CCN(CC)S(=O)(=O)c1ccc(O)c(C(=O)OCC(=O)N2c3ccccc3CC2C)c1 (stereo not given) | -30 | 0 | 11 | -24 | 26 | x
O=C(NCCc1csc(-c2cccnc2)n1)c1cccs1 | 86* | -3 | 2 | 1 | 15 | -2
Cc1cc(O)ccc1N/C=C(\C#N)c1nc2ccccc2o1 | 93* | -4 | -4 | -23 | 28 | -2
O=C(Nc1ccc([N+](=O)[O-])cc1)c1cc2ccccc2nc1Cl | -8 | -10 | 9 | 8 | 21 | x
CN(C)C(=O)c1cn(N(C)c2ncc(C(F)(F)F)cc2Cl)c(=O)c2ccccc12 | 61* | 14 | 51 | 5 | 31 | -3
CN(C)c1nc(-c2ccccc2)cc(C(F)(F)F)c1C#N | -19 | 3 | 6 | -2 | -3 | -2
Oc1ccc(-c2nnc(Nc3cccc(O)c3)c3ccccc23)cc1 | -3 | 3 | 3 | -15 | 60* | x
CCCCCCCC[n+]1cccc(C(=O)N(CC)CC)c1 | -7 | 0 | 8 | 0 | 17 | -5
CCCCOC(=O)c1ccc(NC(=O)Nc2ccc(OC)c(OC)c2)cc1 | 4 | -3 | 9 | -15 | 17 | -5
CCN1C(=O)c2cccc3c(NC(=O)C4CCCCC4)ccc1c23 | 83* | 3 | 7 | -6 | 43 | -4
CCOC(=O)c1ccc2nc(Nc3nc4ccc(F)cc4s3)sc2c1 | 39 | -10 | 15 | -2 | 11 | -6
COC(=O)c1cccc(C(=O)Nc2ccc(F)cc2)n1 | -17 | 0 | 0 | -10 | 4 | 0
COc1cccc(C(=O)Nc2ccc(N(C)C)cc2)c1OC | -42 | 8 | -15 | 4 | 65* | -5
COc1ccc(NC(=O)c2ccccc2NC(=O)COc2ccccc2)cc1 | 53* | -32 | 37 | 6 | -70 | 4
COc1ccccc1C1c2[nH]c3ccccc3c2CCN1Cc1ccc(NC(C)=O)s1 (stereo not given) | -33 | 89* | -2 | -19 | -6 | x
COc1ccc2nc(C)cc(SCC(=O)NNC(=O)COc3cccc4ccccc34)c2c1 | 52* | 13 | 57 | 2 | 1 | -1
Cc1ccccc1CNC(=O)Nc1cccs1 | -24 | -3 | -24 | -17 | 52* | 0
Cc1noc2ncnc(Oc3ccccc3Cl)c12 | 2 | -6 | -1 | 2 | 6 | 1
CNc1nc(CCN2C(=O)c3ccccc3C2=O)cs1 | -11 | 5 | -8 | -9 | -16 | -4
CCc1ccc(NC(=S)N2CCCCCCC2)cc1 | -51 | -1 | -8 | -5 | -4 | -1
COC(CNC(=O)c1ccc2nc(-c3cccs3)c(-c3cccs3)nc2c1)OC | 94* | 3 | -11 | -2 | -22 | -1
O=C1/C(=C/C=C/c2ccco2)SC(=S)N1c1ccc(O)cc1 | 38 | 37* | 63 | -63 | 102* | x
Nc1c(C(=O)O)ccc2c1C(=O)c1ccccc1C2=O | -33 | 0 | -1 | 77* | 26 | 2
CC1CC(C)CN(CCOc2ccccc2-c2ccccc2)C1 (stereo not given) | 57* | 5 | 42 | -7 | 31 | -3
O=C(CSCc1ccc(Cl)cc1)Nc1ccc(-c2nnc(-c3ccccc3)o2)cc1 | 59* | 13 | 64 | 19 | 30 | -6

Compound activity as filed in PubChem.
